Screening data (PubChem BioAssay)
In the library only some 11% were active in any assay of this set; here they are far more common.
HPGD inh = inhibitors of human 15-hydroxyprostaglandin dehydrogenase (HPGD); actives 4.3% (n = 150,000); Potency, µM, inactives show at the highest dose activity change, negative = inhibition, most hits filed as inhibitors; purified HPGD, NADH fluorescence kinetic, PGE2 substrate; P15428; active means well fitted inhibition curve with a large enough effect, not every such curve was filed as active; inconclusive means small, poorly fitted or top-dose-only effect, or another doubt; inactive means no such curve, though single readings can be large or run the other way; further: potency means the concentration at half of the fitted maximal effect
Target sequence (P15428 whole entry, looked up): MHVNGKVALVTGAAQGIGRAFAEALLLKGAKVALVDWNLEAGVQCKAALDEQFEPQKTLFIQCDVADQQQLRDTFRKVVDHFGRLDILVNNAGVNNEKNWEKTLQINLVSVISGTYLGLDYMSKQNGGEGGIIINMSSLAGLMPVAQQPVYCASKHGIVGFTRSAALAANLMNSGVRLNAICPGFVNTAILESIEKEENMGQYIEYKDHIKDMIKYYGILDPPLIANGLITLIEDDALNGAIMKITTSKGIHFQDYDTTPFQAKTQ
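20 nM HPGD preincubated 15 min at room temperature with compound in 50 mM Tris-HCl pH 8, 0.01% Tween 20. Started with 1 mM NAD+ and 30 uM prostaglandin E2; NADH fluorescence (360/450 nm) read 5 times over 30-s intervals, last minus first.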
ALDH1A1 block = inhibitors of human aldehyde dehydrogenase 1A1 | actives 7.3% (n = 220,000) | P00352 | AID 1030 | Purified ALDH1A1, NADH fluorescence, propionaldehyde substrate | Potency, µM (highest dose often 75.3 µM), without a hit: at the top dose activity, negative = inhibition, hits mostly inhibitors; active means well fitted inhibition curve with a large enough effect, not every such curve was filed as active; inconclusive means small, poorly fitted or top-dose-only effect, or another doubt; inactive means no such curve, though single readings can be large or run the other way;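 further: potency means the concentration at half of the fitted maximal effect; plate controls were no enzyme wells and a reference inhibitor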
PNC assembly inh = perinucleolar compartment assembly inhibition; PC3M PTB-GFP, PNC prevalence imaging, 16 h; stronger effect = lower value; activity change (PNC), negative = inhibition, % at 10 µM; actives 3.1% (n = 140,000);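 active means readout at or below -70, meaning at least 70% loss of cells showing the perinucleolar compartment, a nuclear body marking cancer cells; inconclusive means readout between -30 and a set limit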;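 further: plate controls were DMSO wells for no effect and camptothecin positive control wells for full effect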
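Compounds are pinned in duplicate onto adhered PC3M cells stably expressing GFP-tagged PTB and incubated 16 h at 37 C. Cells are then fixed, nuclei stained with Hoechst, and PNC-positive cells counted.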
ALOX12 inhib = 12-hLO (ALOX12) enzyme inhibition; purified 12-hLO, xylenol orange hydroperoxide absorbance; Potency, µM (top dose mostly 57.1 µM), inactives show top-dose activity change, negative = inhibition, actives largely listed as inhibitors; actives 0.12% (n = 150,000); further: potency means the concentration at half of the fitted maximal effect; nearly all actives have a fitted effect of over 55% in size
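Xylenol orange chromogenic assay: hydroperoxide from 12hLO oxidises Fe(II), giving red-shifted Fe(III)-XO absorbance. Conditions: 150 nM enzyme, 40 uM arachidonic acid, 25 mM Hepes pH 7.0, 0.01% Triton X-100, 30 min, room temperature.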
IMPase inh = IMPase inhibition in cells | P97697 | 120,000 tested, under 10 active | inhibition (IP1 accumulation), % at 46.1 µM | CHO-M1 cells, IP1 accumulation, HTRF TR-FRET ratio; active means well fitted curve in the direction sought with a large enough effect in the signal ratio, not every such curve was filed as active; inconclusive means small, poorly fitted or top-dose-only effect, or a change in a side signal; inactive means no such curve, though single readings can be large or run the other way; the % refers to the signal ratio;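 further: cells stimulated with carbachol in lithium chloride buffer; plate controls were DMSO basal wells for no effect and reference inhibitor wells for full effect; higher means more IMPase inhibition seen as more IP1 and lower FRET ratio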
Target sequence (P97697 whole entry, looked up): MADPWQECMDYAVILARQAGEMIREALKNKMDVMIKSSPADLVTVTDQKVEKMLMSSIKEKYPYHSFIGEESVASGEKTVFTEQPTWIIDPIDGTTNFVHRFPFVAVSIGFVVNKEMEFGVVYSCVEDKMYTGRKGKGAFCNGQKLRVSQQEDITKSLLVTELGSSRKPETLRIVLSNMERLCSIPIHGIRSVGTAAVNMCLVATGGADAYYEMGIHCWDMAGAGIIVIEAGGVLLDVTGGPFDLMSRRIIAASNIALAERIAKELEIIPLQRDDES
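Elevated IP1 in lysates lowers TR-FRET signal (665/620 ratio and 620 channel reported). Cells were CHO-M1, given carbachol (50 uM as added) plus 50mM LiCl, pH 7.4, 30 min, 37C; compounds titrated up to 46 uM; AC50 by Hill equation.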
IMPase Li cell = cell-permeable IMPase inhibitors with lithium potentiation; AID 1457; Potency, µM (doses to about 59.4 µM), without a hit: at the top dose activity, negative = IMPase inhibition, usual class: inhibitors; CHO-M1 cells, IP1 TR-FRET (IP-One), carbachol + lithium; actives 0.35% (n = 210,000);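 further: IP1 builds up when IMPase is blocked and the TR-FRET signal falls; potency means the concentration at half of the fitted maximal effect; plate controls were basal vehicle for no effect and high inhibitor control for full effect; nearly all actives have a fitted effect of over 50% in size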
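Concentration–response in CHO-M1 cells, lithium-potentiated; 30 min at 37C. IP1 detected by competitive TR-FRET after 10 min lysis at RT. Hill-fitted AC50.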
Active calls of the source: *; [ ] = dose if it differs, or a comment. Unless noted, the call rests on the fitted dose curve; in most records, active means well fitted curve in the direction sought with a large enough effect; inconclusive means small, poorly fitted or top-dose-only effect, or another doubt; inactive means no such curve, though single readings can be large; an effect the other way counts as inactive or inconclusive. Unless noted, on the % scale 0 is the no-effect control and ±100 the full control effect.

For Cc1ccc(N(CC(=O)Nc2cccc(C)c2)S(=O)(=O)c2cccc3nonc23)cc1 the results were ALDH1A1 block 7.1µM*, PNC assembly inh inconclusive, ALOX12 inhib -16% and IMPase inh 5.
Cc1cc(C)cc(NC(=O)C(=O)NCc2ccccn2)c1 was read as HPGD inh 2%, ALDH1A1 block 4%, PNC assembly inh -84*, ALOX12 inhib 1% and IMPase Li cell -4%.
Screening O=C1OC(=O)[C@@H]2[C@@H]1[C@@H]1CC[C@H]2O1 returned ALOX12 inhib -3% and IMPase inh -5.
`Brc1ccc(-c2csc(N3CCc4ccccc4C3)n2)cc1` gave HPGD inh -11%, ALDH1A1 block 21%, PNC assembly inh 21, ALOX12 inhib 2%, IMPase inh -2 and IMPase Li cell 5%[38.3 µM].
For CCOC(=O)c1c(C)[nH]c(C)c1C(=O)CSc1nnc(-c2ccncc2)n1Cc1ccccc1 the results were HPGD inh -19%, ALDH1A1 block -1%, PNC assembly inh -10, ALOX12 inhib 8%, IMPase inh 2 and IMPase Li cell -6%[38.3 µM].
Screening O=[N+]([O-])c1ccc(NNC(=S)Nc2ccc(F)cc2)cc1 returned HPGD inh 22µM*, ALDH1A1 block 1.3µM*, PNC assembly inh inconclusive, ALOX12 inhib inconclusive, IMPase inh inconclusive and IMPase Li cell 23%.
O=[N+]([O-])c1ccc(N2CCCC2)cc1N1CCCC1 was read as HPGD inh -15%, ALDH1A1 block 14µM*, PNC assembly inh -27, ALOX12 inhib -9%, IMPase inh 14 and IMPase Li cell 2%[38.3 µM].
Screening N=c1ccn2c(n1)OCC1C2O[C@@H](O)[C@H]1O (stereo partly specified) returned HPGD inh -13%, ALDH1A1 block 7% and IMPase Li cell 20%.
`CCN(CC)c1ccc(NC(=O)c2ccccc2)cc1S(=O)(=O)Nc1ccccc1OC` gave HPGD inh 1.8µM*, ALDH1A1 block 1µM*, PNC assembly inh inconclusive, ALOX12 inhib -5% and IMPase Li cell 7%.
Cc1cccc(C)c1-n1c(C)cc(/C=N\NC(=O)CC(=O)NC2CCCCC2)c1C was read as HPGD inh 0%, ALDH1A1 block -12%, PNC assembly inh 35, ALOX12 inhib -3% and IMPase Li cell 4%.
Screening Cc1cc(C(=O)CSc2nnnn2C)c(C)n1Cc1ccco1 returned ALDH1A1 block 28µM*.
For CCC(Sc1nnc2c3ccccc3n(CC)c2n1)C(=O)Nc1ccc(NC(C)=O)cc1 (stereo unspecified) the results were IMPase inh 7.
`CCc1cccc(C)c1NC(=O)c1cccc(C(=O)Nc2c(C)cccc2CC)c1` gave IMPase inh 2.
`CS[C@]12C(=O)C[C@]3(C)[C@@H](CC[C@@]3(O)C(=O)CO)[C@@H]1CCC1=CC(=O)CC[C@]12C` gave HPGD inh -3%, ALDH1A1 block -11%[13.5 µM], ALOX12 inhib 1%[11.4 µM] and IMPase Li cell 3%.
For Cc1ccc(OC(C)C)c(CN(CCO)CCO)c1 the results were HPGD inh -4%, ALDH1A1 block -6%, PNC assembly inh -91*, ALOX12 inhib -1%, IMPase inh 5 and IMPase Li cell -6%[38.3 µM].
Screening Cn1c(=O)c2[nH]c(/N=N\N3CCN(CCO)CC3)nc2n(C)c1=O returned HPGD inh -7%, ALDH1A1 block 2%[13.5 µM], ALOX12 inhib -3%[11.4 µM] and IMPase Li cell 1%.
`C=CCn1c(SCc2ccccc2C#N)nnc1-c1cc(Br)ccc1O` gave HPGD inh 14µM*, ALDH1A1 block -5%, PNC assembly inh inconclusive, ALOX12 inhib -5%, IMPase inh 1 and IMPase Li cell 38%[38.3 µM].
